Screening data (PubChem BioAssay)
Only a selection was taken, and hits are over-represented in it overall.
MBNL1 CUG block: MBNL1-poly(CUG) RNA binding inhibition. TR-FRET MBNL1-His/biotin-(CUG)12 binding, 665/545 ratio. Potency, µM (highest dose often 57.5 µM), inactives show at the highest dose activity change, negative = inhibition, usual class: inhibitors. hit rate 0.036% among 280,000. Q9NR56; active means well fitted inhibition curve with a large enough effect in the signal ratio, with a control signal flat, not every such curve was filed as active; inconclusive means small, poorly fitted or top-dose-only effect, or effect the other way, or a change in a side signal; inactive means no such curve, though single readings can be large or run the other way; the % refers to the signal ratio; further: on the % scale 0 is the no-effect control and ±100 the full control effect
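TR-FRET between His-tagged MBNL1 and biotin-(CUG)12 RNA, detected with Tb anti-His antibody (0.055 ng/ul) and streptavidin-XL665 (5 nM), 60 min at room temperature. Compounds titrated 92 nM to 58 uM; 665/545 nm ratio normalized to buffer and complex controls.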
NPSR antag: blocks cAMP signaling of the human neuropeptide S receptor; AID 1461; Q6W5P4; Potency, µM (highest dose often 38.3 µM), for the others: at the highest dose activity change, negative = inhibition, usual class: inhibitors; CHO-NPSR cells, cAMP TR-FRET, antagonist mode; hit rate 1% among 220,000; further: on the % scale 0 is the no-effect control and ±100 the full control effect; nearly all actives have a fitted effect of over 50% in size
IMPase Li inh: IMPase inhibition in cells with lithium potentiation. CHO-M1 cells, IP1 TR-FRET (IP-One), carbachol + lithium. Potency, µM (highest dose often 59.4 µM), inactives show at the top dose activity, negative = IMPase inhibition, usual class: inhibitors. hit rate 0.35% among 210,000. AID 1457;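 further: IP1 builds up when IMPase is blocked and the TR-FRET signal falls; plate controls were basal vehicle for no effect and high inhibitor control for full effect; nearly all actives have a fitted effect of over 50% in size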
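Concentration–response in CHO-M1 cells, lithium-potentiated; 30 min at 37C. IP1 detected by competitive TR-FRET after 10 min lysis at RT. Hill-fitted AC50.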
GoLoco inh red: inhibitors of human Gai1-RGS12 GoLoco interaction (red fluorophore) | P63096 | Gai1:RGS12 GoLoco peptide FP, rhodamine, 10 min | Potency, µM (highest dose often 61.6 µM), inactives show top-dose activity, negative = inhibition, usual class: inhibitors | hit rate 0.44% among 230,000; active means well fitted inhibition curve with a large enough effect, not every such curve was filed as active; inactive means no such curve, though single readings can be large or run the other way; further: on the % scale 0 is the no-effect control and ±100 the full control effect; nearly all actives have a fitted effect of over 30% in size
Target sequence (P63096 whole entry, looked up): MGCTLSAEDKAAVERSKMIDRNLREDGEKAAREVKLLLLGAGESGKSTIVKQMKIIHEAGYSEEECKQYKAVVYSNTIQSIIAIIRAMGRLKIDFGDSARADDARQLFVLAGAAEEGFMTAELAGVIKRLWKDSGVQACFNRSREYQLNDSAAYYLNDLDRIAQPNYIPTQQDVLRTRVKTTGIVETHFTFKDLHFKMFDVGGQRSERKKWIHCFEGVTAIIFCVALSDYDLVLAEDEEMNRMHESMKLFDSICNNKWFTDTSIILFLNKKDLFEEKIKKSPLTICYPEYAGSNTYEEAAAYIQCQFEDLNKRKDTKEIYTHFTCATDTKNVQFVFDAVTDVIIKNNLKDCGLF
Tb PFK inh-1: inhibitors of T. brucei phosphofructokinase. O15648. T. brucei PFK, ADP-Glo luminescence. Potency, µM (titrated, usually from 57.5 µM), for the others: at the top dose activity, negative = inhibition, actives largely listed as inhibitors. hit rate 0.17% among 330,000;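 further: 0% = uninhibited 1x PFK enzyme wells and -100% = no-enzyme wells; nearly all actives have a fitted effect of over 60% in size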
Target sequence (O15648 whole entry, looked up): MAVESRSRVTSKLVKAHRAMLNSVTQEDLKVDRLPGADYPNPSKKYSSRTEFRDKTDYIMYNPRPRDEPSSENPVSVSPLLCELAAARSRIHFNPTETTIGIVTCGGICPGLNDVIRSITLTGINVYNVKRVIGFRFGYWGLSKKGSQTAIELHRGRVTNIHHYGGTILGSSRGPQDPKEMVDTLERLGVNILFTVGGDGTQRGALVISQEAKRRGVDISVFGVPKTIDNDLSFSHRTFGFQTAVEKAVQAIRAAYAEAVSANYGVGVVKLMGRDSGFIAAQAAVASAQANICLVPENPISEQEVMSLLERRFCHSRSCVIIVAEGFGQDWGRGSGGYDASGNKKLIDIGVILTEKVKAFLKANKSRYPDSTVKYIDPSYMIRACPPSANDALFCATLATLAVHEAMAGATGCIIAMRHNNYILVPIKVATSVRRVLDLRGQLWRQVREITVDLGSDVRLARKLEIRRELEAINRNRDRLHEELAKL
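Luminescent ADP detection (ADP-Glo, two-step: ATP depletion then ADP-to-ATP conversion for luciferase) reported PFK activity after 45 min room-temperature reaction of 1.25 nM enzyme with 0.5 mM F6P and 0.1 mM ATP at pH 8.0.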
TbPFK ATP: inhibits T. brucei PFK measured by ATP depletion | Potency, µM (top dose mostly 57.5 µM), for inactives: top-dose inhibition | shares compounds with Tb PFK inh-1 | hit rate 47% among 1,100 | AID 504636 | Tb PFK enzyme, ATP depletion, Kinase-Glo Plus luminescence; calls by dose curve; further: nearly all actives have a fitted effect of over 60% in size
Tb PFK inh-2: validation of T. brucei phosphofructokinase inhibitors; hit rate 41% among 1,100; Potency, µM (doses to about 57.5 µM), for inactives: at the top dose activity change, negative = inhibition, actives largely listed as inhibitors; purified T. brucei PFK, ADP-Glo luminescence, 45 min; AID 504637; shares compounds with Tb PFK inh-1;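 further: plate controls were full PFK enzyme control for no effect and no enzyme control for full effect; nearly all actives have a fitted effect of over 60% in size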
* hit, by the source's call; u = inconclusive; x = not tested or not shown; [ ] = another dose, or the depositor's remark. Unless noted, the call rests on the fitted dose curve; in most records, active means well fitted curve in the direction sought with a large enough effect; inconclusive means small, poorly fitted or top-dose-only effect, or another doubt; inactive means no such curve, though single readings can be large; an effect the other way counts as inactive or inconclusive. Potency means the concentration at half of the fitted maximal effect.

SMILES	MBNL1 CUG block	NPSR antag	IMPase Li inh	GoLoco inh red	Tb PFK inh-1	TbPFK ATP	Tb PFK inh-2
C=C(C)C(=O)Nc1cccc(C2=NOC3(C2)C[C@@H](C(N)=O)N(C(=O)CCCCC)C3)c1 (some centres undefined)	-19.0%	14.6%	x	1.7%	2.69µM*	0.151µM*	0.239µM*
CC[C@]1(C2=NCCN2)Cc2ccccc2O1	x	x	20.8%	-3.1%	x	x	x
Cc1ccc(/C=C2\C(=O)NC(=S)N(c3ccc(F)cc3)C2=O)s1	113.0%	22.3%	-9.3%	4.3%	5.9%	x	x
Cc1cc[c]([Sb]2[O]C([C@H](O)[C@H](O)C(=O)O)[C@@H](CO)[O]2)cc1 (some centres undefined)	x	x	-3.3%	1.2%[14.2 µM]	x	x	x
O=C1/C(=C\c2ccccc2)C[C@@]2(O)[C@H]3Cc4ccc(O)c5c4[C@@]2(CCN3CC2CC2)[C@@H]1O5	x	x	22.9%	-2.6%	x	x	x
CC1=NN(c2ccccc2)C(=O)[C@@H]1N=Nc1ccc([As](=O)(O)O)c(O)c1	x	x	1.0%	-3.9%[14.2 µM]	x	x	x
CC(C)(C)C(=O)[C@@H]1[C@@H]2C(=O)N(c3ccc4c(c3)OCCO4)C(=O)[C@@H]2C2c3ccccc3C=CN21 (some centres undefined)	15.6%	-15.6%[46.1 µM]	6.2%[38.3 µM]	-6.6%	u	2.0%	-0.5%
COc1ccc(CCNC(=O)c2cc3c(=O)n4cccc(C)c4nc3n(Cc3ccco3)c2=N)cc1OC	u	x	x	x	u	-1.6%	0.9%
Cn1c(=O)[nH]c(=O)c2c1nc(SCCN1CCCCC1)n2CCCc1ccccc1	-11.4%	5.7%[46.1 µM]	9.6%[38.3 µM]	2.4%	u	6.75µM*	16.9µM*
CC(C)c1ccc(NC(=O)CSc2nnc(OC(=O)N(C)C)n2C2CC2)cc1	-2.5%	x	x	x	-3.9%	x	x
Cc1ccc([N+](=O)[O-])cc1N	x	5.6%	6.6%	6.7%	u	x	x
COC(=O)N1CCN(c2ccc(Cl)c(Cl)c2)CC1	-5.8%	7.4%[46.1 µM]	27.6%[38.3 µM]	-2.4%	30.1µM*	23.9µM*	30.1µM*
Cc1ccc([N+](=O)[O-])cc1NC(=O)Nc1ccc(S(N)(=O)=O)cc1	u	-13.6%	x	-2.8%	12µM*	13.5µM*	26.9µM*
OC[C@@H]1CCCN2CCCC[C@@H]12	x	x	9.0%	7.0%	x	x	x
O=C(O)c1ccc2c(c1)C(=O)/C(=C\c1ccco1)C2=O	u	-24.9%	12.5%	-13.7%	u	16.9%	u
O=Cc1ccc(Cl)cc1Cl	x	x	6.6%	-0.2%	x	x	x
CCNc1nc(NCC)n2c(SCC(=O)Nc3ccc(OC(F)F)cc3)nnc2n1	x	x	x	x	7.57µM*	5.36µM*	8.49µM*
O=C1C=CC(=O)N1CCNc1ncc(C(F)(F)F)cc1Cl	-4.0%	-29.8%	20.3%	0.2%	21.3µM*	5.36µM*	13.5µM*
CNc1ccccc1C(=O)O	x	x	-3.7%	5.0%	x	x	x
O=[N+]([O-])c1ccc2c3c(cccc13)CC2	x	x	5.5%	9.5%	x	x	x
CC(Nc1cccc([N+](=O)[O-])c1)C(=O)Nc1ccc(S(=O)(=O)N2CCCC2)cc1 (centres undefined)	x	x	x	x	u	u	u
O=c1ccc2c(-c3ccccc3)c3ccc(O)cc3oc-2c1	u	x	x	x	12µM*	13.2%	-10.4%
Clc1nc(Cl)nc(Nc2ccccc2Cl)n1	x	x	2.1%	-3.7%	x	x	x
Oc1cc(-n2cccn2)c(O)cc1-n1cccn1	-5.3%	11.9%	x	28.9%	19µM*	u	u
Cc1c(NC(=O)c2ccc(Cl)c([N+](=O)[O-])c2)cccc1-n1cnnn1	x	x	x	x	u	u	u
SMILES	MBNL1 CUG block	NPSR antag	IMPase Li inh	GoLoco inh red	Tb PFK inh-1	TbPFK ATP	Tb PFK inh-2
Nc1ncnc2c1ncn2[C@@H]1O[C@H](COP(=O)(O)CP(=O)(O)OP(=O)(O)O)[C@H](O)[C@H]1O	x	-7.0%[46.1 µM]	-17.0%	15.1%	x	x	x
N#CSCSC#N	x	x	39.8%	-13.4%	x	x	x
O=C(COc1ccc(Cl)cc1Cl)N/N=C/c1ccc[nH]1	7.5%	x	x	x	u	6.75µM*	15.1µM*
CN1CCN(C(=S)c2ccc(N(C)C)cc2)CC1	-7.6%	-23.9%[46.1 µM]	23.8%[38.3 µM]	-18.5%	u	12µM*	26.9µM*
C[C@H](NC(N)=O)C(=O)Nc1ccc(N2CCOCC2)c(S(=O)(=O)Nc2ccc(Cl)cc2)c1	x	x	x	x	u	4.26µM*	10.7µM*
COc1cc2c(cc1OC)[C@@]13CCN4C=C5CCO[C@H]6CC(=O)N2[C@@H]1C6[C@H]5C[C@H]43 (some centres undefined)	x	x	-2.2%	4.5%[14.2 µM]	x	x	x
O=[As](O)(O)c1ccc(N=Nc2ccc([As](=O)(O)O)cc2)cc1	x	x	-8.4%	7.2%[14.2 µM]	x	x	x
Cc1ccc(S(=O)(=O)N2CCC(=O)N(CCOC(=O)Nc3cccc(Cl)c3)CC2)cc1	41.6%	-17.8%	20.3%	3.4%	1.9%	x	x
NC(=S)N=Nc1ccc(NN=C(N)N)cc1	u	x	x	x	u	6.75µM*	13.5µM*
CCCCCCCCCCCCCCCC[n+]1ccccc1	x	x	29.8%	3.1%	x	x	x
O=C(NCC(F)(F)F)c1ccc(S(=O)(=O)Nc2ccccc2N2CCCC2)cc1	x	x	x	x	u	-30.5%	u
CCSc1nnc(NC(=O)COc2ccc3ccccc3c2)s1	70.9%	-7.1%[46.1 µM]	u	4.3%	u	-32.9%	u
Oc1cc2c(cc1O)[C@H]1c3ccccc3CN[C@H]1CC2	x	x	1.6%	-16.9%	x	x	x
C/C(=N\NC(=O)CNc1cccc(Cl)c1C)C1CC1	-3.3%	7.1%	4.8%	-3.9%	21.3µM*	u	u
Brc1cccc(OCCn2ccnc2)c1	-0.9%	-3.8%[46.1 µM]	20.9%[38.3 µM]	1.4%	21.3µM*	12µM*	13.5µM*
CN=C=O	x	x	-1.8%	1.4%	x	x	x
O=C(/C=C1\C(=O)Nc2ccccc21)/C=C1\C(=O)Nc2ccccc21	9.2%	u	x	-24.9%	u	1.69µM*	4.78µM*
O=C(O)c1ccc2c(c1)C(=O)/C(=C/c1ccccc1)C2=O	u	-10.9%	3.0%	-13.4%	u	-16.4%	u
Cc1occc(=O)c1OC(=O)Nc1ccc(Cl)c(Cl)c1	7.6%	-9.8%	6.8%	10.3%	30.1µM*	u	u
